Experiment [1] has as its target T1, Tyrosine-protein kinase receptor TYRO3 (Homo sapiens) (UniProt Q06418).
T1 sequence (whole entry): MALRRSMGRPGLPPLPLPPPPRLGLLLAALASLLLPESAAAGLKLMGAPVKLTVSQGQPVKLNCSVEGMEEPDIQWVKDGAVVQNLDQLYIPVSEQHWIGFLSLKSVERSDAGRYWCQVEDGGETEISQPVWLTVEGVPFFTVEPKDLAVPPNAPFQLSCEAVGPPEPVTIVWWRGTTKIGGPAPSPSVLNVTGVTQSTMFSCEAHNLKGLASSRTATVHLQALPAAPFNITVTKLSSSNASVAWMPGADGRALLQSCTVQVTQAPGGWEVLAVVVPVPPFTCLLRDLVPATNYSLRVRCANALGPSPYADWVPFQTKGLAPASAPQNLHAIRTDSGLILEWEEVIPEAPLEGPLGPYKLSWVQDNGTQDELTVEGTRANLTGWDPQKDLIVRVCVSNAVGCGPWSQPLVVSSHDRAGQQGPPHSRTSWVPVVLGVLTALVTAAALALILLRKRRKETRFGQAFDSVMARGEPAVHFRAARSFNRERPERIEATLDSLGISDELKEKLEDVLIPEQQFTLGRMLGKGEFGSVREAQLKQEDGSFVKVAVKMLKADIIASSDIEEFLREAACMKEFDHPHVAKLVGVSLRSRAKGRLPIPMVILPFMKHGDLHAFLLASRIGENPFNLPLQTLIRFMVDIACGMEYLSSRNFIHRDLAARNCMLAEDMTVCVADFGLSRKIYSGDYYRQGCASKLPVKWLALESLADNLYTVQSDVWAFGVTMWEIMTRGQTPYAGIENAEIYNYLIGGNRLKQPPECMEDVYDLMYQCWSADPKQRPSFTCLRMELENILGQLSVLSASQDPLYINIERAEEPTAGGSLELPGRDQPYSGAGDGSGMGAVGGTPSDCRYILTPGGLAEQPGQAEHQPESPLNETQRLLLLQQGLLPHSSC
The note with it: at 1 µM.

Experiment [2] has as its target Tyrosine-protein kinase Yes (Homo sapiens) (UniProt P07947). The note with it: at 0.1 µM.
The target is the same in experiment [3]. The note with it: at 1 µM.
For experiment [4], the target named is T2, Tyrosine-protein kinase ZAP-70 (Homo sapiens) (UniProt P43403).
T2 sequence (whole entry): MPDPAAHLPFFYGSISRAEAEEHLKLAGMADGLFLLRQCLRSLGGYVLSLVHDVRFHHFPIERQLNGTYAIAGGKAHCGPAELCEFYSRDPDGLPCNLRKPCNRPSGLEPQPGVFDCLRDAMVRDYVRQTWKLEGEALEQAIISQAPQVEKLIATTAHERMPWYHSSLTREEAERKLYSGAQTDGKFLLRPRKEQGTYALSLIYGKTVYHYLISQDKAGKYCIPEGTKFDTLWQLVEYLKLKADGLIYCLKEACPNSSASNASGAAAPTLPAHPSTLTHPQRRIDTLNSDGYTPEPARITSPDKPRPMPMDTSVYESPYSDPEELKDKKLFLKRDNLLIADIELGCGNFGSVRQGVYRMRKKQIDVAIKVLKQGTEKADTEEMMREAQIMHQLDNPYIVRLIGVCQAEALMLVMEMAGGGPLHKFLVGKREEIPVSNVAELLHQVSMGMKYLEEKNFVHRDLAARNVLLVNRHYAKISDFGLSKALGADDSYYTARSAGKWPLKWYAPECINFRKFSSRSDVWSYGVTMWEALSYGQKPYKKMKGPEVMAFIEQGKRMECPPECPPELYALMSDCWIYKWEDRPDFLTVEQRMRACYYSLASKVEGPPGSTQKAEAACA
As to conditions: at 0.1 µM.

The target of experiment [5] is T2, Tyrosine-protein kinase ZAP-70 (Homo sapiens). As to conditions: at 1 µM.
In experiment [6] the target is Serine/threonine-protein kinase B-raf (Homo sapiens) (UniProt P15056). The note with it: at 0.1 µM.
The target is the same in experiment [7]. The note with it: at 1 µM.
For experiment [8], the system named is Serine/threonine-protein kinase B-raf (Homo sapiens), P15056 [V600E]. The note with it: at 0.1 µM.
The test system is the same in experiment [9]. As to conditions: at 1 µM.
Experiment [10] addresses RAF proto-oncogene serine/threonine-protein kinase (Homo sapiens) (UniProt P04049). As to conditions: at 0.1 µM.

We go through 17 molecules from ChEMBL document CHEMBL1961873, “Compounds: GSK PKIS; Assays: Nanosyn kinase panel” (2012).

Chain of RAF proto-oncogene serine/threonine-protein kinase (Homo sapiens) (P04049 whole entry): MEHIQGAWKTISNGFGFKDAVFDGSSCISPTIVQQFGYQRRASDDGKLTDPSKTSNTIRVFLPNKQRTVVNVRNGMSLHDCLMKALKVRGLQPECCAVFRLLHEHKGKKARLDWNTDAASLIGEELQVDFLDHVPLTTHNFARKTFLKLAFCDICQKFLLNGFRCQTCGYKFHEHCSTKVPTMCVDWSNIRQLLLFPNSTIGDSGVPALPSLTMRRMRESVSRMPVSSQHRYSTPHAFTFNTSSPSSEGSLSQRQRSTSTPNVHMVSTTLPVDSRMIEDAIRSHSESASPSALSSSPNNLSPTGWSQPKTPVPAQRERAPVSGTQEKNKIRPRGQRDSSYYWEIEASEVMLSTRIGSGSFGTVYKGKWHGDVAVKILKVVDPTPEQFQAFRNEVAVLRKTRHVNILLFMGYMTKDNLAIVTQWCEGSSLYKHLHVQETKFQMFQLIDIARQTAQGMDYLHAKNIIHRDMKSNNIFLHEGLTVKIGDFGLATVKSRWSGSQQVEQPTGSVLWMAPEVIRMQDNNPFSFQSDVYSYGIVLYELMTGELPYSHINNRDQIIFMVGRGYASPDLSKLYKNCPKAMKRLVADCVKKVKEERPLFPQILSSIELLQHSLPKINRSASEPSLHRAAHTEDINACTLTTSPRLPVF
Chain of Tyrosine-protein kinase Yes (Homo sapiens) (P07947 2-543 limits assumed): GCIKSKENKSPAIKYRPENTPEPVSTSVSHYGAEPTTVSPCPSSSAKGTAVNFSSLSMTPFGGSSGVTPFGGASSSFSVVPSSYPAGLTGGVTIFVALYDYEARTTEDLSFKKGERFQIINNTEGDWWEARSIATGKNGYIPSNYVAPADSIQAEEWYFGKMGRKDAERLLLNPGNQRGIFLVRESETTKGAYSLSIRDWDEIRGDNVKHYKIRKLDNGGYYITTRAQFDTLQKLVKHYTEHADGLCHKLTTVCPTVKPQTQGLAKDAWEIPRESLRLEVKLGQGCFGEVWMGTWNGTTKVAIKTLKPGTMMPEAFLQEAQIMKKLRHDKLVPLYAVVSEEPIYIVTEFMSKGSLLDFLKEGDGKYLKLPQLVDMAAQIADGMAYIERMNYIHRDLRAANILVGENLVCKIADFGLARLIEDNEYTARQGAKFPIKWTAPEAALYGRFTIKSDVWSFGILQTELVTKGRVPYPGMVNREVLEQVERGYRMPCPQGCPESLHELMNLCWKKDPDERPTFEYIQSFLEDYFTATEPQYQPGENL
Chain of Serine/threonine-protein kinase B-raf (Homo sapiens), P15056 [V600E] (P15056 whole entry V600E): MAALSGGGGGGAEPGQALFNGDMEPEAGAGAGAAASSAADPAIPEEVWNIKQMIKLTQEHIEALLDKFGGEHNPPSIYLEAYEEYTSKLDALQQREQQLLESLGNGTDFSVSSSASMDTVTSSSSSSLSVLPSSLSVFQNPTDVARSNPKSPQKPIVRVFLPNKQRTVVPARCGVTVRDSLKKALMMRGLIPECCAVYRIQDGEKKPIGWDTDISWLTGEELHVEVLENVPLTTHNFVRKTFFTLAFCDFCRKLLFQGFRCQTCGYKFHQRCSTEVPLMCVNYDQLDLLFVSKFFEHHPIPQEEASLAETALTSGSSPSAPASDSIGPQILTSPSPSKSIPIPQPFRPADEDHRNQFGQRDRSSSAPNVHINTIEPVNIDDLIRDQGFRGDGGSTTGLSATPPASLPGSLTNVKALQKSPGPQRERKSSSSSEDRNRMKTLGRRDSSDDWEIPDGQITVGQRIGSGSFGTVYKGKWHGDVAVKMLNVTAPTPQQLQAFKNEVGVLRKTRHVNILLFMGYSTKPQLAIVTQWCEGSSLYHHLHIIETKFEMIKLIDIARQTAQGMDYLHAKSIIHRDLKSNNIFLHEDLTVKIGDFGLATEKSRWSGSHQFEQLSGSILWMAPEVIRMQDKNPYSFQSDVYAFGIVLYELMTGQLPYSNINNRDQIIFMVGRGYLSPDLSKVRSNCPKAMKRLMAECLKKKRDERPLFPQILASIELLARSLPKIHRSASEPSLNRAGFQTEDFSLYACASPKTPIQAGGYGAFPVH
Chain of Serine/threonine-protein kinase B-raf (Homo sapiens) (P15056 whole entry): as the sequence (P15056 whole entry V600E) above, with E600V counted along it

By inhibition is commonly meant the change of the read-out against control, counted positive when it falls. Regarding `COc1cc2ncn(-c3cc(OCc4ccccc4Cl)c(C(N)=O)s3)c2cc1OC`, the inhibition was 9.65% in experiment [1]; 3.58% in [2]; 17.9% in experiment [3]; -2.94% in experiment [4]; 0.47% in experiment [5]; 2.05% in [6]. Moreover, the inhibition in experiment [7] stood at 2.15%; in [8], 1.45%; in experiment [9], 2.82%; in experiment [10], 0.16%.
In the case of `CS(=O)(=O)CCNCc1ccc(-c2ccc3ncnc(Nc4ccc(OCc5ccccc5)c(Cl)c4)c3c2)o1`, the inhibition was 2.01% in experiment [1]; 7.69% in experiment [2]; 39.4% in [3]; -7.6% in [4]; -0.02% in experiment [5]; 0.1% in experiment [6]. Also, the inhibition in experiment [7] was 1.24%; in experiment [8], 1.67%; in [9] it was 1.38%; in experiment [10] it was -1.06%.
For `O=C1NC(=O)C(c2ccc(Cl)cc2)=C1Nc1ccc(Cl)c(C(=O)O)c1`, the inhibition in [1] was -3.28%; in experiment [2], -3.3%; in experiment [3], 0.94%; in experiment [4], -3.81%; in experiment [5], -2.06%; in [6] it was -1.66%. For the same molecule, the inhibition was -3.28% in experiment [7], -4% in experiment [8], -3.77% in [9] and -4.76% in [10].
Take `Nc1ncnc2occ(-c3ccc(NC(=O)Nc4cc(C(F)(F)F)cc(C(F)(F)F)c4)cc3)c12`: the inhibition in experiment [1] came out at 29.6%; in experiment [2] it was 1.45%; in [3] it was 11.7%; in [4] it was 2.13%; in experiment [6], 3.58%; in experiment [7], 7.33%. Also, the values for the inhibition in experiment [8], in experiment [9] and in experiment [10] were 2.27%, 7.76% and 4.46%, respectively.
With `CC1=C(C(=O)Nc2ccc3[nH]ncc3c2)C(c2ccc3ccccc3c2)CC(=O)N1` (configuration not stated), the inhibition is 6.2% in [1]; 16.6% in experiment [2]; 62.9% in experiment [3]; 3.08% in experiment [4]; 2.98% in experiment [5]; 8.21% in experiment [6]. Besides, the inhibition in experiment [7] was found to be 43.5%; in [8] it was 8.51%; in [9], 45.2%; in experiment [10] it was 1.05%.
For the molecule `O=C1NC(=O)C(c2ccccc2Cl)=C1Nc1cccc(O)c1`, the inhibition in [1] is 1.2%; in experiment [2] it was 1.06%; in [3], -1.97%; in experiment [4], 1.65%; in experiment [5] it was 0.4%; in experiment [6] it was 3.05%. Further, the inhibition was 3.21% in experiment [7], 3.01% in experiment [8], 2.95% in experiment [9] and 4.73% in experiment [10].
`COc1cc(C)c(NC(=O)CN(C)C)cc1Nc1nc(Nc2cccc(F)c2C(N)=O)c2cc[nH]c2n1`: the inhibition was 7.81% in experiment [1]; 2.05% in experiment [2]; -2.14% in [3]; 3.93% in experiment [5]; 2.75% in [6]; 6.44% in [7]. The inhibition is 3.06% in experiment [8], 6.56% in experiment [9] and -0.92% in experiment [10].
As to `Cc1cc(O)cc(C)c1/C=C/c1cncc(-c2nn[nH]n2)c1`, the inhibition is 11.2% in experiment [1]; 5.57% in [2]; 41.3% in [3]; -1.14% in experiment [4]; 7.69% in experiment [6]; 10.1% in [7]. The figures for the inhibition in experiment [8], in [9] and in experiment [10] were 7.48%, 8.79% and 4.51%, respectively.
For `CCn1c(-c2nonc2N)nc2ccncc21`, the inhibition in experiment [1] was -0.39%; in [2], 1.81%; in [3], -1.91%; in experiment [4] it was 7.67%; in [5], 3.68%; in experiment [6], 2.92%. For the same molecule, the inhibition was 2.33% in experiment [7], 1.64% in experiment [8], 3.84% in [9] and 6.58% in [10].
Consider `CN1CCC(C(=O)Nc2n[nH]c3nnc(-c4ccccc4)cc23)CC1`, for which the inhibition came to 5.28% in experiment [1]; 3.36% in experiment [2]; 3.47% in experiment [3]; 4.09% in experiment [4]; 5.43% in experiment [5]; 7.26% in [6]. Also, the inhibition in [7] turned out to be 7.83%; in [8] it was 8.27%; in [9] it was 7.58%; in experiment [10], 16.6%.
With `Cc1ccc(NC(=O)c2ccnc(N3CCCC3)c2)cc1-c1ccc(C(=O)NCC2CC2)cc1`, the inhibition in experiment [1] was 1.97%; in [2] it was 2.17%; in experiment [3], 3.08%; in [4], -2.27%; in experiment [5], 0.03%; in [6], 8.24%. Further, the inhibition in experiment [7] was found to be 14.7%; in [8], 7.57%; in experiment [9] it was 15%; in experiment [10], 4.02%.
Take `O=C(Nc1n[nH]c2nc(-c3ccco3)c(Br)cc12)C1CC1`: the inhibition turned out to be 4.49% in experiment [1]; 4.26% in [2]; 13.8% in experiment [3]; 1.19% in experiment [4]; 3.08% in experiment [5]; 5.54% in experiment [6]. In addition, the inhibition in experiment [7] was 5.7%; in experiment [8], 6.02%; in experiment [9], 5.23%; in experiment [10], 1.52%.
On to `Cc1ccc(C(=O)NC2CCCCC2)cc1-c1ccc(C(=O)NCC2CC2)cc1`, for which the inhibition in [1] was -0.08%; in [2], 1.31%; in [3] it was 1.09%; in experiment [4], 2.48%; in experiment [5], 6.15%; in experiment [6], 3.92%. Moreover, the inhibition stood at 3.21% in experiment [7], 3.15% in experiment [8], 3.03% in [9] and 4.27% in experiment [10].
Consider `COc1cc2c(cc1Nc1nc(N3CCc4ccccc43)c3cc[nH]c3n1)N(C(=O)CN(C)C)CC2`, for which the inhibition is 1.54% in experiment [1]; -0.07% in experiment [2]; -1.83% in experiment [3]; 1.18% in experiment [4]; 1.69% in experiment [6]; 2.22% in experiment [7]. Besides, the values for the inhibition in experiment [8], in experiment [9] and in [10] were 1.91%, 1.68% and -4.52%, respectively.
For the molecule `NC(=O)c1ccc(-c2nc(-c3ccccn3)c(-c3ccc4c(c3)OCO4)[nH]2)cc1`, the inhibition in experiment [1] is 1.12%; in experiment [2], 2.51%; in experiment [3], 7.17%; in experiment [4], 0.96%; in experiment [5] it was -2.34%; in [10], -6.15%.
In the case of `Fc1cccc(COc2ccc(Nc3ncnc4sc(-c5cccs5)cc34)cc2Cl)c1`, the inhibition is 1.15% in experiment [1]; 0.57% in experiment [2]; 1.28% in experiment [3]; -1.83% in [4]; 1.54% in [5]; 1.35% in experiment [6]. Also, the inhibition stood at 2.73% in experiment [7], 1.62% in experiment [8], 1.65% in experiment [9] and 1.45% in [10].
For the molecule `NS(=O)(=O)c1ccc(N/N=C2\C(=O)Nc3ccc(C(=O)NCCc4c[nH]cn4)cc32)cc1`, the inhibition in experiment [1] came to 21.7%; in experiment [2], 2.67%; in experiment [3], 11.8%; in [4], 1.45%; in experiment [5] it was 5.13%; in [6], 7%. The inhibition in experiment [7] was 16.5%; in experiment [8] it was 6.04%; in experiment [9], 15.9%; in experiment [10], -2.7%.
